Values joined by “and” are separate entries in the source; they are usually repeats but may differ in a detail not shown here. Identical values can stand only once. The panel holds about 79,000 compounds, 15% with a hit somewhere; the sample as a whole holds those more often. A structure can be active in one record and inactive in another. Active and inactive are the calls of the source. Rule as the data show it: active = growth inhibition above about 70%; inactive = the rest.

Experiment [1] can be described thus: NCI Yeast Anticancer Drug Screen. Data for the rad50 strain (AID 155).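 Also: 0% = growth of vehicle-only cultures of the same strain.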 The following applies: S. cerevisiae rad50 strain growth inhibition, stronger effect = higher value. An outline of the steps: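 Inhibition values express reduced yeast growth in compound-treated cultures relative to vehicle-treated controls.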
Experiment [2] can be described thus: NCI Yeast Anticancer Drug Screen. Data for the mec2-1 strain (AID 157). The settings on record: S. cerevisiae mec2-1 strain, stronger effect = higher value. An outline of the steps:
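mec2-1 yeast strain, carrying an alteration in DNA damage repair or cell cycle control, was exposed to compounds; growth inhibition was measured relative to vehicle-treated controls.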

The nature of experiment [3]: NCI Yeast Anticancer Drug Screen. Data for the sgs1 mgt1 strain (AID 161).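 Also: 0% = growth of cultures given vehicle only.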 The following applies: S. cerevisiae sgs1 mgt1 strain, stronger effect = higher value. The method in brief:
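Compounds are added to genetically altered yeast, and growth is compared with cultures given vehicle alone to give percent inhibition.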

Experiment [4] is described as follows: NCI Yeast Anticancer Drug Screen. Data for the cln2 rad14 strain (AID 165).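 Also: 0% = growth equal to vehicle treated cultures.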 The settings on record: S. cerevisiae cln2 rad14 strain, stronger effect = higher value. An outline of the steps:
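Yeast carrying cln2 and rad14 alterations (cell cycle control and DNA damage repair) were exposed to compounds. Growth inhibition was measured against vehicle-treated controls.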

Experiment [5] in a line: NCI Yeast Anticancer Drug Screen. Data for the bub3 strain (AID 167). The settings on record: S. cerevisiae bub3 mutant strain, stronger effect = higher value. An outline of the steps: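 Steps: expose the mutant yeast strain to compound; grow alongside vehicle-treated cultures; measure growth; express inhibition against the vehicle cultures.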
The nature of experiment [6]: NCI Yeast Anticancer Drug Screen. Data for the mlh1 rad18 strain (AID 175). The settings on record: S. cerevisiae mlh1 rad18 strain growth inhibition, stronger effect = higher value. An outline of the steps: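 Growth inhibition of the yeast strain was measured after compound exposure and expressed relative to vehicle-treated controls. The strain carries defined defects in DNA damage repair.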

[7] abbreviates: at 5.0 µM (retest, dose inferred, filed as 0.5).
[8] abbreviates: at 50.0 µM (retest, dose inferred, filed as 5.0).

Regarding `C[CH2][Hg][Cl]`, the growth inhibition in experiment [1] (setting [7]) is 99% (active) and 48% (inactive); in experiment [1] (setting [8]) it was 99% (active); in experiment [1] (at 50.0 µM) it was 93.1% (active); in experiment [2] (setting [7]), 100% (active) and 46% (inactive); in experiment [2] (setting [8]) it was 100% (active) and 93% (active); in experiment [2] (at 50.0 µM), 95% (active). In addition, the growth inhibition in experiment [3] (setting [7]) was 100% (active); in experiment [3] (setting [8]), 100% (active) and 99% (active); in experiment [3] (at 50.0 µM) it was 94.5% (active); in experiment [4] (setting [7]), 99% (active) and 86% (active); in experiment [4] (setting [8]) it was 99% (active); in experiment [4] (at 50.0 µM) it was 93.3% (active). Also, the growth inhibition was 100% (active) in experiment [5] (setting [7]); 99% (active) in experiment [5] (setting [8]); 93.7% (active) in experiment [5] (at 50.0 µM); 99% (active) and 35% (inactive) in experiment [6] (setting [7]); 99% (active) in experiment [6] (setting [8]); 93.2% (active) in experiment [6] (at 50.0 µM).
On to `O=c1oc2ccccc2c(O)c1C(c1ccc(OCc2ccccc2)cc1)c1c(O)c2ccccc2oc1=O`, for which the growth inhibition is 16% (inactive) in experiment [1] (setting [7]); 7% (inactive) in experiment [1] (setting [8]); 63.3% (inactive) in experiment [1] (at 50.0 µM); 16% (inactive) in experiment [2] (setting [7]); 51% (inactive) in experiment [2] (setting [8]); 86.3% (active) in experiment [2] (at 50.0 µM). In addition, the growth inhibition in experiment [3] (setting [7]) was -33% (inactive); in experiment [3] (setting [8]) it was 92% (active); in experiment [3] (at 50.0 µM), 65.3% (inactive); in experiment [4] (setting [7]), -3% (inactive); in experiment [4] (setting [8]), 94% (active); in experiment [4] (at 50.0 µM) it was 62.2% (inactive). Further, the growth inhibition in experiment [5] (setting [7]) was 7% (inactive); in experiment [5] (setting [8]) it was 95% (active); in experiment [5] (at 50.0 µM), 60.2% (inactive); in experiment [6] (setting [7]), 7% (inactive); in experiment [6] (setting [8]), 23% (inactive); in experiment [6] (at 50.0 µM), 50.9% (inactive).
Regarding `O=[N+]([O-])c1ccc(SC2CCCCCCC2Cl)c([N+](=O)[O-])c1` (centres undefined), the growth inhibition is 6% (inactive) in experiment [1] (setting [7]); 22% (inactive) in experiment [1] (setting [8]); 22.1% (inactive) in experiment [1] (at 50.0 µM); 8% (inactive) in experiment [2] (setting [7]); 41% (inactive) in experiment [2] (setting [8]); 4.3% (inactive) in experiment [2] (at 50.0 µM). Further, the growth inhibition in experiment [3] (setting [7]) was 10% (inactive); in experiment [3] (setting [8]), 76% (active); in experiment [3] (at 50.0 µM) it was 30.1% (inactive); in experiment [4] (setting [7]), -1% (inactive); in experiment [4] (setting [8]), 29% (inactive); in experiment [4] (at 50.0 µM) it was 14.8% (inactive). Moreover, the growth inhibition in experiment [5] (setting [7]) is 15% (inactive); in experiment [5] (setting [8]) it was 85% (active); in experiment [5] (at 50.0 µM), 20.5% (inactive); in experiment [6] (setting [7]), 7% (inactive); in experiment [6] (setting [8]), 53% (inactive); in experiment [6] (at 50.0 µM) it was 72.8% (active).
Turning to `CCC[CH2][Sn]([CH2]CCC)([S]C#N)[S]C#N`, the growth inhibition is 95% (active) in experiment [1] (setting [7]); 97% (active) in experiment [1] (setting [8]); 89.3% (active) in experiment [1] (at 50.0 µM); 96% (active) in experiment [2] (setting [7]); 97% (active) in experiment [2] (setting [8]); 91% (active) in experiment [2] (at 50.0 µM). In addition, the growth inhibition in experiment [3] (setting [7]) is 93% (active); in experiment [3] (setting [8]) it was 97% (active); in experiment [3] (at 50.0 µM) it was 90.5% (active); in experiment [4] (setting [7]), 93% (active); in experiment [4] (setting [8]), 97% (active); in experiment [4] (at 50.0 µM), 86% (active). In addition, the growth inhibition was 96% (active) in experiment [5] (setting [7]); 96% (active) in experiment [5] (setting [8]); 89.1% (active) in experiment [5] (at 50.0 µM); 97% (active) in experiment [6] (setting [7]); 97% (active) in experiment [6] (setting [8]); 88% (active) in experiment [6] (at 50.0 µM).
For the compound `CCC1(O)CC(OC2CC(N(C)C)C(OC3CC4OC5CC(=O)C(C)OC5OC4C(C)O3)C(C)O2)c2c(cc3c(c2O)C(=O)c2c(O)ccc(O)c2C3=O)C1C(=O)OC` (centres undefined), the growth inhibition in experiment [1] (setting [7]) was 88% (active) and 93% (active); in experiment [1] (setting [8]), 97% (active) and 98% (active); in experiment [1] (at 50.0 µM) it was 89.9% (active) and 87.5% (active) and 91.9% (active); in experiment [2] (setting [7]), 71% (active) and 96% (active) and 95% (active); in experiment [2] (setting [8]), 98% (active); in experiment [2] (at 50.0 µM), 90% (active) and 89.7% (active) and 92% (active). The growth inhibition in experiment [3] (setting [7]) is 89% (active) and 79% (active) and 93% (active); in experiment [3] (setting [8]) it was 98% (active) and 97% (active); in experiment [3] (at 50.0 µM), 91% (active) and 90% (active); in experiment [4] (setting [7]), 73% (active) and 85% (active) and 86% (active); in experiment [4] (setting [8]), 96% (active) and 97% (active); in experiment [4] (at 50.0 µM), 88% (active) and 87.9% (active) and 91.4% (active). Also, the growth inhibition in experiment [5] (setting [7]) was 93% (active) and 92% (active); in experiment [5] (setting [8]) it was 98% (active) and 97% (active); in experiment [5] (at 50.0 µM), 88.6% (active) and 87.2% (active) and 84.8% (active); in experiment [6] (setting [7]), 92% (active) and 96% (active) and 94% (active); in experiment [6] (setting [8]) it was 97% (active) and 96% (active) and 98% (active); in experiment [6] (at 50.0 µM), 89.8% (active) and 86% (active) and 89.9% (active).
As for `ClCc1nc2ccccc2[nH]1`, the growth inhibition is 10% (inactive) in experiment [1] (setting [7]); 88% (active) in experiment [1] (setting [8]); 88.7% (active) in experiment [1] (at 50.0 µM); 4% (inactive) in experiment [2] (setting [7]); 45% (inactive) in experiment [2] (setting [8]); 20.5% (inactive) in experiment [2] (at 50.0 µM). The growth inhibition was 18% (inactive) in experiment [3] (setting [7]); 83% (active) in experiment [3] (setting [8]); 83.5% (active) in experiment [3] (at 50.0 µM); -1% (inactive) in experiment [4] (setting [7]); 77% (active) in experiment [4] (setting [8]); 60% (inactive) in experiment [4] (at 50.0 µM). In addition, the growth inhibition in experiment [5] (setting [7]) was -9% (inactive); in experiment [5] (setting [8]), 1% (inactive); in experiment [5] (at 50.0 µM), -31.9% (inactive); in experiment [6] (setting [7]), 14% (inactive); in experiment [6] (setting [8]), 82% (active); in experiment [6] (at 50.0 µM) it was 74.7% (active).
For the compound `COC(=O)C(CCCN=C(N)N[N+](=O)[O-])NC(=O)c1ccc2c(c1O)C(=O)c1ccccc1C2=O` (centres undefined), the growth inhibition in experiment [1] (setting [7]) was 8% (inactive); in experiment [1] (setting [8]) it was 15% (inactive); in experiment [1] (at 50.0 µM), 71.6% (active); in experiment [2] (setting [7]), 4% (inactive); in experiment [2] (setting [8]), 11% (inactive); in experiment [2] (at 50.0 µM), 28.7% (inactive). In addition, the growth inhibition is 6% (inactive) in experiment [3] (setting [7]); 18% (inactive) in experiment [3] (setting [8]); 68.6% (inactive) in experiment [3] (at 50.0 µM); -4% (inactive) in experiment [4] (setting [7]); 3% (inactive) in experiment [4] (setting [8]); 47.9% (inactive) in experiment [4] (at 50.0 µM). The growth inhibition in experiment [5] (setting [7]) is 2% (inactive); in experiment [5] (setting [8]) it was 5% (inactive); in experiment [5] (at 50.0 µM) it was 14.5% (inactive); in experiment [6] (setting [7]), 5% (inactive); in experiment [6] (setting [8]) it was 20% (inactive); in experiment [6] (at 50.0 µM), 66.2% (inactive).
In the case of `CCCCCCC1CC2(Cl)C(Cl)=C(Cl)C1(Cl)C2(Cl)Cl` (centres undefined), the growth inhibition is 32% (inactive) in experiment [1] (setting [7]); 99% (active) in experiment [1] (setting [8]); 99.7% (active) in experiment [1] (at 50.0 µM); 34% (inactive) in experiment [2] (setting [7]); 100% (active) in experiment [2] (setting [8]); 99.8% (active) in experiment [2] (at 50.0 µM). Also, the growth inhibition in experiment [3] (setting [7]) was 53% (inactive); in experiment [3] (setting [8]) it was 99% (active); in experiment [3] (at 50.0 µM), 99.8% (active); in experiment [4] (setting [7]), 19% (inactive); in experiment [4] (setting [8]), 99% (active); in experiment [4] (at 50.0 µM), 99.6% (active). For the same compound, the growth inhibition in experiment [5] (setting [7]) is 20% (inactive); in experiment [5] (setting [8]) it was 99% (active); in experiment [5] (at 50.0 µM), 99.7% (active); in experiment [6] (setting [7]), 54% (inactive); in experiment [6] (setting [8]), 99% (active); in experiment [6] (at 50.0 µM), 99.5% (active).
